In PubChem BioAssay (NCATS):
Records with an inconclusive call do not appear. The source made the active and inactive calls. The call rests on the fitted dose curve; in most records, active means well fitted cell-killing curve with a large enough effect; inconclusive means small, poorly fitted or top-dose-only effect, or effect the other way; inactive means no such curve, though single readings can be large or run the other way.

assay: Quantitative High-Throughput drug screen in 47 multiple myeloma cell lines against the NCATS MIPE library collection: VP6_DJ cell viability assay (AID 1919867); details: ATP luminescence, 48 h; series mostly up to 45.8 µM; viability (% of DMSO): at the top concentration; further: nearly all actives have a fitted effect of over 40% in size;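 on viability (% of DMSO): 100% = DMSO-only wells and 0% = wells with media alone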
Method in brief: (§1)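 Cells were exposed to library compounds for 48 hours, after which ATP was measured by CellTiter-Glo. Signal was taken as median relative luminescence units.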
Potency means the concentration at half of the fitted maximal effect.

| Compound | Potency | viability (% of DMSO) |
| --- | --- | --- |
| CC[C@H](CC#N)OC(=O)N[C@@H](C)c1cccc(NC(=O)Nc2ccc(-c3cnco3)c(OC)c2)c1 | 1.32 µM (active) | – |
| Cc1ccccc1C(=O)c1ccc(Nc2ccc(Br)cc2N)cc1Cl | 16.6 µM (active) | – |
| CCc1cccc(CC)c1NC(=O)N1Cc2[nH]nc(NC(=O)c3ccc(N4CCN(C)CC4)cc3)c2C1 | 5.9 µM (active) | – |
| Nc1ncnc2c1ncn2[C@@H]1O[C@H](CO)[C@@H](O)[C@@H]1O | 0.166 µM (active) | – |
| CC(C)(O)CC(=O)NCCn1ccc2ncnc(Nc3ccc(Oc4cccc(C(F)(F)F)c4)c(Cl)c3)c21 | – | 10.9% (inactive) |
| c1cc(OCCN2CCCCC2)cc(-c2n[nH]c3ccc(-c4ncn[nH]4)cc23)c1 | 11.8 µM (active) | – |
| O=C(C=Cc1ccc(O)cc1)c1ccc(O)cc1O | 18.7 µM (active) | – |
| COc1ccc2c(c1)CC[C@H]1[C@@H]2CC[C@]2(C)[C@@H](NCCCCCCN3C(=O)C=CC3=O)CC[C@H]12 | – | 141% (inactive) |
| Cc1cc(CS(=O)(=O)c2ccccc2)cc(OCc2ccc(CN3CCC[C@H]3CO)cc2)c1 | 0.296 µM (active) | – |
| O=C(O)Cc1cccc(OCCCN(Cc2cccc(C(F)(F)F)c2Cl)CC(c2ccccc2)c2ccccc2)c1 | 16.6 µM (active) | – |
| COc1cc([C@H]2Oc3cc([C@H]4Oc5cc(O)cc(O)c5C(=O)[C@H]4O)ccc3O[C@H]2CO)ccc1O | 11.8 µM (active) | – |
| C[C@@H](N)c1ccc(C(=O)Nc2ccnc3[nH]ccc23)cc1 | 26.4 µM (active) | – |
| C#C[C@]1(O)CC[C@H]2[C@H]3CCc4cc(OC)ccc4[C@H]3CC[C@@]21C | 16.6 µM (active) | – |

assay: Quantitative High-Throughput drug screen in 47 multiple myeloma cell lines against the NCATS MIPE library collection: UTMC2_PLB cell viability assay (AID 1919868); details: CellTiter-Glo ATP luminescence, 48 h; viability (% of DMSO control): at 45.8 µM (top of the series); further: nearly all actives have a fitted effect of over 55% in size;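 on viability (% of DMSO control): 100% = DMSO-only wells and 0% = media-only wells without cells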
Method in brief: as §1

| Compound | Potency | viability (% of DMSO control) |
| --- | --- | --- |
| CC[C@H](CC#N)OC(=O)N[C@@H](C)c1cccc(NC(=O)Nc2ccc(-c3cnco3)c(OC)c2)c1 | 1.18 µM (active) | – |
| O=C1CN2Cc3c(ccc(Cl)c3Cl)N=C2N1 | – | 130% (inactive) |
| Cc1ccc2c(c1)C(=O)[C@]1(O)CCN(c3ccccc3)C1=N2 | 4.69 µM (active) | – |
| COc1ccc(CCN(C)CCCOc2ccc(S(=O)(=O)c3[nH]c4ccccc4c3C(C)C)cc2)cc1OC | – | 182% (inactive) |
| CCC[C@H](N[C@@H](C)C(=O)N1[C@@H]2CCCC[C@H]2C[C@H]1C(=O)O)C(=O)OCC | 1.32 µM (active) | – |

assay: Quantitative High-Throughput drug screen in 47 multiple myeloma cell lines against the NCATS MIPE library collection: PE2_PLB cell viability assay (AID 1919869); details: PE2_PLB myeloma cells viability, ATP luminescence, 48 h; series mostly up to 45.8 µM; viability (% of control): at the top concentration; further: nearly all actives have a fitted effect of over 35% in size;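 on viability (% of control): 100% = DMSO-only wells and 0% = cell-free media-only wells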
Method in brief: as §1

| Compound | Potency | viability (% of control) |
| --- | --- | --- |
| CC[C@H](CC#N)OC(=O)N[C@@H](C)c1cccc(NC(=O)Nc2ccc(-c3cnco3)c(OC)c2)c1 | 4.18 µM (active) | – |
| Cc1ccccc1C(=O)c1ccc(Nc2ccc(Br)cc2N)cc1Cl | 18.7 µM (active) | – |
| O=C1CN2Cc3c(ccc(Cl)c3Cl)N=C2N1 | 20.9 µM (active) | – |
| Cc1ccc2c(c1)C(=O)[C@]1(O)CCN(c3ccccc3)C1=N2 | – | 88.6% (inactive) |
| CCc1cccc(CC)c1NC(=O)N1Cc2[nH]nc(NC(=O)c3ccc(N4CCN(C)CC4)cc3)c2C1 | 20.9 µM (active) | – |
| Nc1ncnc2c1ncn2[C@@H]1O[C@H](CO)[C@@H](O)[C@@H]1O | 14.8 µM (active) | – |
| C#CCN(C)CC1=Cc2ccccc2Oc2ccccc21 | – | 87.2% (inactive) |
| COc1ccc(CCN(C)CCCOc2ccc(S(=O)(=O)c3[nH]c4ccccc4c3C(C)C)cc2)cc1OC | 18.7 µM (active) | – |
| N#Cc1ccc(Oc2ccc3c(c2)COB3O)cc1 | 20.9 µM (active) | – |
| CC(C)(O)CC(=O)NCCn1ccc2ncnc(Nc3ccc(Oc4cccc(C(F)(F)F)c4)c(Cl)c3)c21 | 23.5 µM (active) | – |
| c1cc(OCCN2CCCCC2)cc(-c2n[nH]c3ccc(-c4ncn[nH]4)cc23)c1 | 10.5 µM (active) | – |
| CN[C@@H]1CN(c2ccc3c(=O)c(C(=O)O)cn(-c4nccs4)c3n2)C[C@@H]1OC | 1.82 µM (active) | – |
| O=[N+]([O-])c1ccc(Nc2ccccc2-c2ccccc2)c2nonc12 | 20.9 µM (active) | – |
| O=C(C=Cc1ccc(O)cc1)c1ccc(O)cc1O | 20.9 µM (active) | – |
| COc1ccc2c(c1)CC[C@H]1[C@@H]2CC[C@]2(C)[C@@H](NCCCCCCN3C(=O)C=CC3=O)CC[C@H]12 | – | 123% (inactive) |
| CO[C@H]1C=CO[C@@]2(C)Oc3c(C)c(O)c4c(O)c(c(C=NN5CCN(C)CC5)c(O)c4c3C2=O)NC(=O)C(C)=CC=C[C@H](C)[C@H](O)[C@@H](C)[C@@H](O)[C@@H](C)[C@H](OC(C)=O)[C@H]1C | – | 106% [at 15.3 µM] (inactive) |
| COc1ccc(C=CC(=O)Nc2ccccc2C(=O)O)cc1OC | 14.8 µM (active) | – |
| CNC(=O)[C@H](Cc1ccccc1)NC(=O)[C@H](CC(C)C)[C@H](CSc1cccs1)C(=O)NO | 16.6 µM (active) | – |
| O=C(O)Cc1cccc(OCCCN(Cc2cccc(C(F)(F)F)c2Cl)CC(c2ccccc2)c2ccccc2)c1 | 16.6 µM (active) | – |
| C[C@@H](N)c1ccc(C(=O)Nc2ccnc3[nH]ccc23)cc1 | 26.4 µM (active) | – |
| CC(=O)OCC(=O)[C@@]1(O)CC[C@H]2[C@@H]3CCC4=CC(=O)C=C[C@]4(C)[C@@H]3[C@@H](O)C[C@@]21C | – | 111% (inactive) |
| NC(=O)c1noc([C@H](CCCC2CCCCC2)CC(=O)NO)n1 | 18.7 µM (active) | – |
